A selection: hits, their analogues and other compounds. The true share with any hit is near 4.1%.
ssDAF-12 act = activators of S. stercoralis DAF-12 nuclear receptor | HEK293 ssDAF-12/GRIP1 lit1-tk-luc reporter, luminescence; % of 3 µM dafachronic acid response | activation, % at 6.8 µM | AID 652126 | actives 1% (n = 370,000);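 active = activation above the mean over all tested compounds plus 3 SD, cut at about 0.9% in these data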;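 also: 0% = DMSO-only wells and 100% = 3 µM delta7-dafachronic acid wells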
DAX1 inh-1 = inhibitors of DAX1 repression of SF-1 activated StAR promoter; AID 652010; inhibition, % at 6.8 µM; HEK293T StAR-luciferase reporter, SF-1/DAX-1 repression relief; actives 1.1% (n = 370,000);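 active = inhibition above the mean over all tested compounds plus 3 SD, cut at about 3.6% in these data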;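 also: 0% = DAX-1 cells with DMSO and 100% = cells lacking DAX-1 with DMSO; higher inhibition means more luminescence from relief of DAX-1 repression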
DAX1 inh-2 = inhibits human nuclear receptor DAX1; HEK293 Gal4-DAX1 luciferase reporter, luminescence; inhibition, % at 6.75 µM; actives 0.99% (n = 340,000); AID 504766;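 active = inhibition above the mean over all tested compounds plus 3 SD, cut at about 4.2% in these data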;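 also: 0% = DAX1-transfected cells with DMSO and 100% = empty-vector control cells with DMSO; inhibition shows as a rise in luminescence from relieved DAX1 repression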
Target sequence (P51843 207-470 limits assumed): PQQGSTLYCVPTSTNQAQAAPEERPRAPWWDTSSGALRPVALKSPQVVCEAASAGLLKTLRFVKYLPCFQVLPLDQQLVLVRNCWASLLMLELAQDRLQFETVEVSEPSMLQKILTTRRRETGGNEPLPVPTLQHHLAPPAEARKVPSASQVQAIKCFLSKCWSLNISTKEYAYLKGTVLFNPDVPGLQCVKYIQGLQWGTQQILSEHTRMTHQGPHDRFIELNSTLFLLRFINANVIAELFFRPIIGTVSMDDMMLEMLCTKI
hcDAF12 agonist = activators of H. contortus DAF-12 nuclear receptor; HEK293 hcDAF-12 lit1-tk-luc reporter, luminescence; 0% DMSO, 100% Δ7-dafachronic acid; activation, % at 6.8 µM; actives 1.4% (n = 370,000); AID 652067;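 active = activation above the mean of all tested compounds plus 3 SD, cut at about 5.5% in these data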;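 also: 100% = response to 3 µM Δ7-dafachronic acid high control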
hgDAF-12 ag = hgDAF-12 agonism, primary luciferase screen; activation, % at 6.8 µM; actives 1.8% (n = 370,000); HEK293 GAL4-hgDAF12 UAS-luciferase reporter, agonist luminescence; normalized to butyrate control;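 active = activation above a cutoff set at the mean of all screened compounds plus 3 SD, cut at about 10% in these data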;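 also: 0% = DMSO wells and 100% = sodium butyrate wells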
* marks the source's active call; other numbers are inactive results; nt = no result given.

SMILES	ssDAF-12 act	DAX1 inh-1	DAX1 inh-2	hcDAF12 agonist	hgDAF-12 ag
c1csc(-c2noc(CN3CCOCC3)n2)c1	-0.7	0.4	4.7*	1.8	1.9
COc1c(C(CC(C)C)OC(C)=O)ccc2c1C(=O)OCc1cc(C)cc(O)c1O2 (stereo not drawn)	-1.9	-1.0	-0.7	-2.0	-4.6
O=C(CN1CCCCCCC1)N/N=C/c1ccccc1F	-1.4	-0.2	0.3	-0.9	3.0
OCCNc1nc(Nc2ccc(O)cc2)nc2ccccc12	-1.1	0.7	5.8*	-0.1	0.9
COc1ccc2nc(C)cc(SCC(=O)OC(C)C)c2c1	-1.6	-0.2	0.9	-1.0	3.0
O=C(c1cccs1)C1CCN(c2ncnc3sccc23)CC1	-2.9	nt	nt	-5.6	-10.4
O=C(c1cc2ncccn2n1)N1CCc2c([nH]c3ccccc23)C1c1ccccc1F (stereo not drawn)	0.3	0.8	0.7	2.2	-0.2
O=C1C(c2ccccc2)=NCCN1C(c1ccc(F)cc1)c1nc2ccccc2[nH]1 (stereo not drawn)	0.3	-0.5	nt	6.1*	2.3
COc1cc(-c2nnc(-c3ccccc3)o2)cc(OC)c1OC	-1.6	-1.5	-0.6	-2.2	0.2
C=CCNC(=S)Nc1sc2c(c1C(=O)OCC)CCN(C(=O)OCC)C2	-1.3	-0.8	1.5	-2.0	-1.7
CCCCCc1ccc(NC(=O)OCCCN2CCC3(CCC(c4ccccc4)CC3)C2=O)cc1 (stereo not drawn)	-0.8	-0.2	nt	-1.6	4.1
Cc1ccc(C2CC(c3ccccc3OC(F)F)Nc3ncnn32)cc1 (stereo not drawn)	-0.8	-0.2	5.3*	-1.1	0.6
CCOc1ccc(Nc2n[nH]c(=S)s2)cc1	0.1	3.5	1.0	2.8	11.8*
Cc1cc2nc(-c3ccc(F)cc3)c(Cc3cccc(Cl)c3)n2c(C)c1Br	1.5*	0.6	nt	5.6*	0.5
Cc1ccc(S(=O)(=O)CCC(=O)N(CCCN2CCOCC2)c2nc3ccccc3s2)cc1	-0.3	3.1	0.8	3.2	6.4
O=C(Nc1ccc(F)cc1)N1CCc2ccccc2C1	0.4	0.8	0.6	1.4	11.1*
Cc1c(C#N)c(O)n(CCO)c(=O)c1N=Nc1ccccc1	-1.5	-0.6	4.4*	-1.4	-4.5
COc1ccc(C(=O)c2[nH]c(N)c(C(=O)NCCc3c[nH]c4ccccc34)c2-c2ccc(Br)cc2)cc1	0.9	1.4	nt	2.6	0.2
CC(=O)NC(=S)Nc1ccccc1F	-1.0	0.3	6.3*	-1.2	-0.8
Cc1c(Cl)cccc1N1C(=O)CC(NNC(=O)c2cccnc2)C1=O (stereo not drawn)	-1.5	0.2	-0.9	-1.3	0.7
CC(C)CCn1c(CN2CCN(c3cccc(Cl)c3)CC2)nc2c1c(=O)n(C)c(=O)n2C	0.1	1.9	0.2	3.5	12.8*
Cc1cc2nc(C3CCCCC3)c(Cc3cccc(F)c3)n2c(C)c1Br	1.7*	-1.2	nt	1.6	1.6
COc1ccccc1NS(=O)(=O)c1cccc2cccnc12	-1.6	-0.4	5.4*	0.9	-2.0
CN1CCSc2ccc(C(=O)NCc3cccc(F)c3)cc21	-1.6	-0.7	0.7	-0.9	3.0
CC1=NN(C(=O)c2ccco2)C(O)(c2ccccc2)C1 (stereo not drawn)	1.0*	0.6	6.3*	3.3	10.9*
SMILES	ssDAF-12 act	DAX1 inh-1	DAX1 inh-2	hcDAF12 agonist	hgDAF-12 ag
COc1ccc(C(C#N)=Cc2ccc(OC)c(OC)c2)cc1	-1.1	0.1	-0.8	-0.7	7.7
COC(=O)c1cn(C(=O)c2ccccc2)c2ccccc12	-0.4	0.1	1.3	1.6	-0.1
COc1cc(-c2nnc(COC(=O)c3ccc(C)o3)o2)cc(OC)c1OC	-1.0	1.2	0.5	-0.6	-2.9
O=C(N=Nc1c(O)[nH]c2c(Cl)cc(Cl)cc12)c1ccccc1O	-1.0	1.5	nt	1.1	4.8
c1ccc(CNc2nc(-c3cccnc3)cs2)cc1	-1.0	0.0	0.7	0.4	10.7*
O=C(COC(=O)COc1cccc(C(F)(F)F)c1)Nc1ccc(N2CCOCC2)cc1	-1.2	-1.5	0.5	6.1*	-0.3
CN(C(=O)Cn1nc(C(=O)O)c2ccccc2c1=O)C1CCCCC1	-0.4	0.8	1.7	-0.7	0.2
N/C(=N\OC(=O)/C=C/c1ccccc1)c1ccncc1	-0.6	1.0	3.0	1.4	7.0
COc1ccc2nc(C)cc(SCC(NC(C)=O)C(=O)OC(C)C)c2c1 (stereo not drawn)	-0.6	0.4	4.6*	-0.6	-0.5
COc1cc(C2C3=C(CC(C)(C)CC3=O)Nc3c2c(=O)[nH]c(=O)n3Cc2ccccc2)ccc1O (stereo not drawn)	-1.3	0.1	4.3*	-0.6	0.9
Cc1n[nH]c(C)c1S(=O)(=O)N1CCCC(C(=O)N2CCc3ccccc32)C1 (stereo not drawn)	1.9*	-0.2	-1.1	1.5	-0.2
COc1ccc2oc(-c3ccncc3)cc(=O)c2c1	-1.0	3.3	2.1	0.1	10.0
C=CCOC(=O)C1=C(C)OC(N)=C(C#N)C1c1ccco1 (stereo not drawn)	-1.1	-0.3	8.4*	-0.6	-1.3
CC1CCN(c2ccc3nnc(CCC(=O)Nc4cccc(F)c4)n3n2)CC1	-1.2	0.0	0.0	-2.8	-2.9
Cc1ccc(-c2csc(-c3ccncc3)n2)cc1	-0.9	0.2	1.1	4.3	11.0*
O=C(NC1CC1)c1ccc2c(Cl)c3c(nc2c1)CCCC3	-2.0	0.0	-1.4	-0.5	10.8*
N#Cc1ccc(C(=O)N/N=C/c2cn(CC(=O)O)c3ccccc23)c(F)c1	-0.2	0.5	-0.1	5.7*	-0.1
CCCCCn1c(=O)[nH]c2cc(C(=O)NC3CCN(Cc4ccccc4)CC3)ccc2c1=O	-1.5	0.3	6.5*	-0.9	-2.5
O=C(Nc1c(-c2ccc(F)cc2)nc2ncccn12)C1CC1	-0.6	-0.5	nt	-2.1	2.0
Cc1cccc(NC(=O)C(=O)NCC2CCCO2)c1 (stereo not drawn)	-0.8	3.8*	0.1	2.6	12.7*
CCOC(=O)N1CCN(C(=O)COc2cc(=O)n(C)c3ccccc23)CC1	-1.6	-0.3	0.1	-0.6	-0.4
COC(=O)c1ccc(/C=N/Nc2nc3ccccc3[nH]2)cc1	-0.5	0.9	0.0	1.6	6.5
Clc1ccc(/C=C\c2nccc3c2[nH]c2ccccc23)cc1	0.0	1.1	1.1	5.7*	9.2
Cn1nccc1C(=O)Nc1sc2c(c1C(N)=O)CCCC2	-0.7	0.5	-1.4	1.7	5.2
C[C@@H]1CCCCO[C@H](CN(C)Cc2ccncc2)[C@@H](C)CN([C@H](C)CO)C(=O)c2cc(N(C)C)ccc2O1	-0.8	-0.5	nt	-1.0	1.4

Bioassay records deposited in PubChem BioAssay by The Scripps Research Institute Molecular Screening Center.
